Experimental data: PubChem BioAssay
Activity calls are given as the source filed them.

Columns and labels:
[1] = tested on: Wnt5a (protein binding on small-molecule microarray); experiment: Wnt5a binders on small-molecule microarray, primary screen, biophysical, 635/667 nm fluorescence (AID 1142); settings: 635 nm fluorescence, higher = more signal;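 further: fluorescence read at 667 nm with signal to noise per printed feature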
[2] = cell viability in Huh7 cells, primary screen, cytotoxicity control for HCV replication inhibitor project, CellTiter-Glo luminescence, basal, 48 h (AID 1143); settings: Huh7 HCV replicon, higher = more signal, called active from +8 up or from −8 down;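 further: Huh7 hepatoma cells carrying a hepatitis C replication reporter with no stimulus; test concentration not given here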
[3] = CREB reporter modulators without forskolin, primary screen, cell-based, PC12, CRE-LacZ reporter, unstimulated (AID 1145); settings: no forskolin, luminescence, 4.5 h, higher = more signal, called active from +8 up or from −8 down
[4] = CREB reporter modulators under forskolin, primary screen, cell-based, PC12, CRE-LacZ reporter, forskolin-stimulated (AID 1146); settings: luminescence, 4.5 h, higher = more signal, called active from +8 up or from −8 down;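 further: PC12 cells with 6xCRE LacZ reporter stimulated by forskolin 10 µM; beta-galactosidase reporter signal reflecting CREB driven transcription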
[5] = molecular target: Streptavidin (Streptomyces avidinii) (UniProt P22629); experiment: streptavidin binders on small-molecule microarray, primary screen, artefact control for SMM compound annotation, biophysical, 635/667 nm fluorescence (AID 1147); settings: streptavidin binding, higher = more signal;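 further: signal reflects streptavidin binding to arrayed compounds as a control protein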
Chain of Streptavidin (Streptomyces avidinii) (P22629 whole entry, looked up): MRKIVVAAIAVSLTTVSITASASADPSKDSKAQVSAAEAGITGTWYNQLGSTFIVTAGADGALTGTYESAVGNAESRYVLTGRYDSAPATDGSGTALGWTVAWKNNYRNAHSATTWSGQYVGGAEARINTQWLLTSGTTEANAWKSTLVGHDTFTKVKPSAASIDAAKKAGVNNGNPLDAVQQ

[6] = small-molecule binders of probe aInhba, primary screen, biochemical, small-molecule microarray, 635/667 nm fluorescence (AID 1148); settings: higher = more signal;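 further: score merges 667nm spot fluorescence with signal-to-noise for antibody binding to printed compounds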
Torsin-1A (Homo sapiens) [7] = molecular target: Torsin-1A (Homo sapiens) (UniProt O14656); experiment: torsin A binders from cell lysate, primary screen, small-molecule microarray, wild-type, 635/667 nm (AID 1149); settings: COS7 hTOR1A-WT lysate, 635 nm fluorescence, higher = more signal
Chain of Torsin-1A (Homo sapiens) (O14656 whole entry, looked up): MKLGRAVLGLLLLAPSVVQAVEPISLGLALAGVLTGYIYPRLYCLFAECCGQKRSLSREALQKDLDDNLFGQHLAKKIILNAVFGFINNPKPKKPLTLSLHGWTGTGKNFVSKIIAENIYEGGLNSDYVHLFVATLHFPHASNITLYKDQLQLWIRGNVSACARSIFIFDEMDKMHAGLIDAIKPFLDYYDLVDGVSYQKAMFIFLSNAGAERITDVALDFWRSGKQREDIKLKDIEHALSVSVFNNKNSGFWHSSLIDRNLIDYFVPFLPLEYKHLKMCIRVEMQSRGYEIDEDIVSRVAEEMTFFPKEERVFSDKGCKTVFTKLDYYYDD

Torsin-1A (Homo sapiens) [8] = molecular target: Torsin-1A (Homo sapiens) (UniProt O14656); experiment: small-molecule binders of mutant TOR1A in lysate, primary screen, cell lysate, small-molecule microarray, COS7 lysate, 635/667 nm fluorescence (AID 1150); settings: COS7 hTOR1A mutant lysate, 635 nm fluorescence, higher = more signal;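 further: score pools 667 nm emission and signal to noise measuring lysate protein binding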
[9] = tested on: Sonic hedgehog protein (Shh); experiment: small-molecule binders of Shh protein, primary screen, biochemical, small-molecule microarray, 635/667 nm fluorescence (AID 1151); settings: small-molecule microarray binding, 635 nm fluorescence; higher = more signal;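 further: Shh protein binding to compounds spotted on small-molecule microarray slides; score combines spot fluorescence intensity with signal-to-noise across triplicate slides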
[10] = E. coli DRC41 culture turbidity changes, primary screen, E. coli filamentation inducer project, strain DRC41, OD650, 48 h (AID 1152);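 further: E. coli MC1000 strain DRC41 lacking acrAB efflux pump and sulA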; settings: E. coli DRC41 (acrAB sulA), higher = more signal, called active from +8 up or from −8 down
[11] = small-molecule binders of probe aLefty1, primary screen, biochemical, small-molecule microarray, 635/667 nm fluorescence (AID 1153); settings: higher = more signal;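 further: score merges spot fluorescence with signal-to-noise ratio from the scanned slide images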
[12] = PSAC antagonists in infected red cells, primary screen, cell-based, P. falciparum Indochina, OD700, 1 h (AID 1154); settings: P. falciparum Indochina infected RBC osmotic lysis, higher = more signal, called active from +8 up or from −8 down
[13] = PSAC antagonists in infected red cells, primary screen, cell-based, P. falciparum Indochina, OD700, 2 h (AID 1155);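 further: lysis reports solute entry through the parasite surface anion channel PSAC; channel blockers reduce lysis of infected cells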; settings: P. falciparum Indochina infected erythrocytes, osmotic lysis OD700; higher = more signal, called active from +8 up or from −8 down
[14] = osmotic lysis modulators in infected erythrocytes, primary screen, PSAC antagonist project, cell-based, P. falciparum Indochina, OD700, 3 h (AID 1156); settings: higher = more signal, called active from +8 up or from −8 down
[15] = PSAC antagonists in infected red cells, primary screen, cell-based, P. falciparum Indochina, OD700, 18 h (AID 1157); settings: P. falciparum Indochina infected erythrocytes, osmotic lysis OD700, 18 h; higher = more signal, called active from +8 up or from −8 down
[16] = modulators of S6 phosphorylation in cells, primary screen, cell-based, A549, cytoblot, luminescence, serum-stimulated (AID 1158); settings: A549 phospho-S6 cytoblot, 5 h, higher = more signal;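 further: serum-stimulated A549 lung adenocarcinoma cells; signal is phosphorylated S6 detected by cytoblot immunostaining with HRP secondary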
[17] = molecular target: NADPH oxidase 2 (Homo sapiens) (UniProt P04839); experiment: NOX2-dependent H2O2 signal modulators, primary screen, NOX inhibitor project, cell-based, HEK293-NOX2, PMA-stimulated, Amplex Red fluorescence (AID 1159); settings: 45 min, higher = more signal, called active from +8 up or from −8 down; further: test concentration not given here
Chain of NADPH oxidase 2 (Homo sapiens) (P04839 whole entry, looked up): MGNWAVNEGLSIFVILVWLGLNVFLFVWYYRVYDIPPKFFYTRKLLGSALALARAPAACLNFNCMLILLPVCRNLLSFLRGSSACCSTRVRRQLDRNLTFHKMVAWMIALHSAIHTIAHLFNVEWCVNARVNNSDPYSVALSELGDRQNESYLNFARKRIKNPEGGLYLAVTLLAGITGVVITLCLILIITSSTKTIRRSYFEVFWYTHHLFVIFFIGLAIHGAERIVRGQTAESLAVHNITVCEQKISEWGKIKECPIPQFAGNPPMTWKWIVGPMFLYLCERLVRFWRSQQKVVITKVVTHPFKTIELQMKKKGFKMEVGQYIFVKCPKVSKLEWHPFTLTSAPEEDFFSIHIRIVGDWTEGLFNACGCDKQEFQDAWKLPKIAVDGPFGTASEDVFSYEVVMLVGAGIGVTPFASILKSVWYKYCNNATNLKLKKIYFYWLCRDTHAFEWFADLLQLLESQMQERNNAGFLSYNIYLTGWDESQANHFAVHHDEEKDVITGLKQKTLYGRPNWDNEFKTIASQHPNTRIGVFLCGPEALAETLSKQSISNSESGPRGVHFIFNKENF

[18] = molecular target: NADPH oxidase 4 (Homo sapiens) (UniProt Q9NPH5); experiment: NOX4-dependent H2O2 signal modulators, primary screen, NOX inhibitor project, cell-based, HEK293-NOX4, tetracycline-induced, Amplex Red fluorescence (AID 1160); settings: 45 min, higher = more signal, called active from +8 up or from −8 down
Chain of NADPH oxidase 4 (Homo sapiens) (Q9NPH5 whole entry, looked up): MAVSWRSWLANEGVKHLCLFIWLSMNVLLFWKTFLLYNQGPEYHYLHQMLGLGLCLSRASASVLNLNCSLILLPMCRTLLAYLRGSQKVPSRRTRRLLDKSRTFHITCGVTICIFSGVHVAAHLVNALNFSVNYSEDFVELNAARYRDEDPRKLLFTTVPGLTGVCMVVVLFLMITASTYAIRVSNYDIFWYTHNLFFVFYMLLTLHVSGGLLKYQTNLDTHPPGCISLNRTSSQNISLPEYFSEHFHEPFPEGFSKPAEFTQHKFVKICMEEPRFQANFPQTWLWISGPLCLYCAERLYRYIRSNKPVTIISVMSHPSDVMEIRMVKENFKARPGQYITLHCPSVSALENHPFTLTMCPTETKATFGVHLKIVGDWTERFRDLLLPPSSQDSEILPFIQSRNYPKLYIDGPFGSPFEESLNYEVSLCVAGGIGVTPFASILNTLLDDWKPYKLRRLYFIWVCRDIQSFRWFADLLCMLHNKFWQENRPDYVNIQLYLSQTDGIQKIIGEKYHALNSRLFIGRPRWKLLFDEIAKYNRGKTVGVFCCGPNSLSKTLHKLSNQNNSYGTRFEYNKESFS

[19] = molecular target: NADPH oxidase 5 (Homo sapiens) (UniProt Q96PH1); experiment: NOX5-dependent H2O2 signal modulators, primary screen, NOX inhibitor project, cell-based, HEK293-NOX5, Amplex Red fluorescence (AID 1161); settings: HEK293-NOX5, ionomycin, 45 min, higher = more signal
Chain of NADPH oxidase 5 (Homo sapiens) (Q96PH1 whole entry, looked up): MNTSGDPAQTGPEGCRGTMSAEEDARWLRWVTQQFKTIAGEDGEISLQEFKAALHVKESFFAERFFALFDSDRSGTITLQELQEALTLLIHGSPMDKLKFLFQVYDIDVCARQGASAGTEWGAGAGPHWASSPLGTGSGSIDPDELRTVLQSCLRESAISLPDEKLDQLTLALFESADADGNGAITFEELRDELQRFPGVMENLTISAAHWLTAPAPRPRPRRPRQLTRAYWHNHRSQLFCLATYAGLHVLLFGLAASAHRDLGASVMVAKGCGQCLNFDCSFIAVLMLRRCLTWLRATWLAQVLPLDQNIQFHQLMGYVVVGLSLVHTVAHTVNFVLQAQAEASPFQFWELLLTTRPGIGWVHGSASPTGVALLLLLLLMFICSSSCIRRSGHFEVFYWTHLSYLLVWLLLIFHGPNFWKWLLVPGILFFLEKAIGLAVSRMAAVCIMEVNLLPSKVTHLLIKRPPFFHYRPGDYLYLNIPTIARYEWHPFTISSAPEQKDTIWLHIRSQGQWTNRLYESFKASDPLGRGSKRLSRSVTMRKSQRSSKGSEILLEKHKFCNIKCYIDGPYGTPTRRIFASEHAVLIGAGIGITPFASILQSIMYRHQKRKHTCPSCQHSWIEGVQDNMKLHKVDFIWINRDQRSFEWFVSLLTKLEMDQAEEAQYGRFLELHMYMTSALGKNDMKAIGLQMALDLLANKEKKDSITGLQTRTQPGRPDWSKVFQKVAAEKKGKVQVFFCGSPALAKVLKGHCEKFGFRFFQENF

[20] = A549 cell viability effects, profiling panel, calcein-AM fluorescence, 48 h, basal (AID 1162); settings: higher = more signal; further: test concentration not given here

SMILES	composite z-score [1]	z-score [2]	z-score [3]	z-score [4]	composite z-score [5]	composite z-score [6]	composite z-score (Torsin-1A (Homo sapiens) [7])	composite z-score (Torsin-1A (Homo sapiens) [8])	composite z-score [9]	z-score [10]	composite z-score [11]	z-score [12]	z-score [13]	z-score [14]	z-score [15]	z-score [16]	z-score [17]	z-score [18]	z-score [19]	z-score [20]
COc1ccc([Si](C)(C)[C@@H]2[C@@H](CCn3cc([C@H](O)c4ccccc4)nn3)O[C@]3(C(=O)N(C)c4c(Br)cc(C)cc43)[C@H]2C)cc1	0.17	-6.27 (inactive)	8.24 (active)	-1.37 (inactive)	-0.541	0.0659	0.722	-0.0682	0.658	3.5 (inactive)	-0.279	26.4 (active)	15.1 (active)	0.547 (inactive)	0.083 (inactive)	2.34	1.04 (inactive)	0.593 (inactive)	0.231	-1.72
CC1CC/C=C\[C@H]2OC34C=CCN(C(C)C)C(=O)[C@H]3N(C(CO)C(C)C)C(=O)[C@@H]4C2C(=O)O1 (stereo not given in full)	-0.0784	0.114 (inactive)	-0.346 (inactive)	-0.791 (inactive)	-1.28	-0.133	-0.87	-0.22	-0.137	2.16 (inactive)	-0.225	1.3 (inactive)	-0.74 (inactive)	0.604 (inactive)	-0.531 (inactive)	0.0551	1.49 (inactive)	0.743 (inactive)	1.79	1.06
CO[C@H]1O[C@H](CO)[C@@H](OC(=O)Nc2ccccc2)[C@H](OC(=O)Nc2ccccc2-c2ccccc2)[C@@H]1OC(=O)Nc1ccccc1-c1ccccc1	0.36	-5.22 (inactive)	0.204 (inactive)	-0.446 (inactive)	1.44	0.329	1.17	0.806	2.03	1.33 (inactive)	1.29	2.57 (inactive)	0.116 (inactive)	-0.358 (inactive)	-2.03 (inactive)	1.01	2.2 (inactive)	0.697 (inactive)	0.306	-1.01
CCCCCN1CC=CC23O[C@@H]4/C=C\CCC(C)OC(=O)C4[C@H]2C(=O)N(CCCO)[C@@H]3C1=O (stereo not given in full)	0.0429	-1.37 (inactive)	0.487 (inactive)	0.213 (inactive)	-0.67	-0.245	0.26	-0.147	-0.0977	1.5 (inactive)	-0.229	-0.404 (inactive)	-0.0816 (inactive)	0.787 (inactive)	0.281 (inactive)	0.0147	1.86 (inactive)	0.381 (inactive)	2.57	-0.367
O=C(NCC(F)(F)F)[C@@H]1c2ccccc2C(=O)N(C2Cc3ccccc3C2)[C@H]1c1ccc(CO)cc1	-0.034	-1.11 (inactive)	-0.295 (inactive)	-1.15 (inactive)	-1.25	0.106	-0.0578	0.224	-0.875	2.43 (inactive)	0.0588	3.55 (inactive)	-0.483 (inactive)	1.8 (inactive)	-0.683 (inactive)	1.14	0.207 (inactive)	1.23 (inactive)	-1.23	2.25
C=CC[C@@]1(C(=O)NCc2ccccc2)N=C(c2ccc(OCCCO)cc2)O[C@@H]1c1ccccc1	0.102	-4.6 (inactive)	-0.16 (inactive)	-1.56 (inactive)	0.344	0.0582	0.161	0.551	-0.435	2.48 (inactive)	0.399	24.4 (active)	11.3 (active)	2.34 (inactive)	0.546 (inactive)	1.46	-0.189 (inactive)	0.956 (inactive)	-1.14	-0.506
O=C1c2ccccc2C(=O)c2cc([C@H]3Oc4ccccc4S(=O)(=O)N4CCC[C@@H]34)ccc21	-0.0879	-4.31 (inactive)	4.29 (inactive)	-1.21 (inactive)	-0.615	-0.0079	-0.474	-0.122	-0.441	3.11 (inactive)	-0.0625	8.47 (active)	0.452 (inactive)	0.544 (inactive)	-1.29 (inactive)	1.1	0.0288 (inactive)	-1.18 (inactive)	0.489	0.326
COC(=O)c1c(CC[C@@H](CO)NC(=O)Nc2ccc(OC)cc2)oc(C(=O)Cc2ccccc2)c1C(=O)OC	0.0603	0.566 (inactive)	9.58 (active)	-0.453 (inactive)	0.652	-0.0531	0.462	0.943	0.97	1.7 (inactive)	-0.147	3.06 (inactive)	1.01 (inactive)	0.681 (inactive)	0.458 (inactive)	-0.0632	1.31 (inactive)	0.649 (inactive)	-2.22	-1.27
